Here are results for 40 molecules from PubChem BioAssay (Tox21).

Inconclusive results are not listed. Activity calls are given as the source filed them. The call rests on the fitted dose curve; in most records, active means well fitted cell-killing curve with a large enough effect in the repeat runs; inconclusive means weak or mixed curves; inactive means no such curve, though single readings can be large or run the other way.
On the % scale 0 is the no-effect control and ±100 the full control effect; potency means the concentration at half of the fitted maximal effect.

This experiment is described as follows: qHTS assay to identify small molecule antagonists of the androgen receptor (AR) signaling pathway - cell viability counter screen (AID 743033; further: nearly all actives have a fitted effect of over 45% in size). The note with it: AR-bla HEK293 viability, CellTiter-Glo luminescence, 16 h; series mostly up to 58.5 µM; activity change, negative = cytotoxicity: at the top concentration. From the text:
National Center for Advancing Translational Sciences [NCATS]
NIH Chemical Genomics Center [NCGC]
U.S. Environmental Protection Agency [EPA]
National Institutes of Environmental Health Sciences [NIEHS]
National Toxicology Program [NTP]
U.S. Food and Drug Administration [FDA]
Androgen receptor (AR), a nuclear hormone receptor, plays a critical role in AR-dependent prostate cancer and other androgen related diseases. Endocrine disrupting chemicals (EDCs) and their interactions with steroid hormone receptors like AR may cause disruption of normal endocrine function as well as interfere with metabolic homeostasis, reproduction, developmental and behavioral functions. To identify the compounds that inhibit AR signaling, GeneBLAzer AR-UAS-bla-GripTite cell line (Invitrogen, Carlsbad, CA, USA) containing a beta-lactamase reporter gene under control of an Upstream Activator Sequence (UAS) stably integrated into HEK293 cells was used to screen the Tox21 10K compound library. The cytotoxicity of the Tox21 compound library against the AR-bla cell line was tested in parallel by measuring the cell viability using CellTiter-Glo assay in the same wells.
Tox21 Assay Protocol Summary:
AR-bla cells were dispensed at 2,000 cells/5 uL of assay medium per well into black wall/clear-bottom 1536-well plates using a Multidrop Combi (ThermoFisher Scientific, Waltham, MA) dispenser. After the assay plates were incubated at a 37C and 5% CO2 for 4 hr, 23 nL of compounds dissolved in DMSO, positive controls or DMSO only was transferred to the assay plate by a Pintool station (Kalypsys, San Diego, CA), followed by addition of 1 uL of agonist (R1881) in culture medium using a Bioraptr Flying Reagent Dispenser (FRD) workstation (Beckman Coulter, Indianapolis, IN, USA). The plates were incubated at a 37C and 5% CO2 for 16 h. After 1 uL of LiveBLAzerTM B/G FRET substrate was added using a Bioraptr FRD, the plates were incubated at room temperature for 2 h and fluorescence intensity was measured by an Envision plate reader (PerkinElmer, Shelton, CT). For cell viability readout that measures cytotoxicity, 4 ul/well of CellTiter-Glo reagent was added into the assay plates using a Bioraptr FRD. After 30 min incubation at room temperature, the luminescence intensity in the plates was measured using a ViewLux (PerkinElmer) plate reader.
Background: Quantitative high-throughput screening tests each substance at several concentrations.
`COc1ccc(C(=O)/C(Br)=C\C(=O)O)cc1`: the “activity change, negative = cytotoxicity” value is -19% (inactive). As for `CCCCCCCC[N+](CCCCCCCC)(CCCCCCCC)CCCCCCCC`, the Potency was 0.308 µM (active). Take `CC1=C(/C=C/C(C)=C/C=C/C(C)=C/C=O)C(C)(C)CCC1`: the Potency was 21.8 µM (active). The same measure, in the same setting: next, `O=c1cccccc1O`: 44.5 µM (active). As for `CCc1cc(SCc2sc(-c3ccc(C(F)(F)F)cc3)nc2CN2CCN(c3ccc(OC)cc3)CC2)ccc1OCC(=O)O`, the Potency was 5.49 µM (active). The same measure, in the same setting: to `O=CC=C(c1ccccc1)c1ccccc1` belongs 22.1 µM (active). On the same count and under the same terms, to `CCc1cc(Cc2cc(CC)cc(C(C)(C)C)c2O)c(O)c(C(C)(C)C)c1` belongs 24.5 µM (active). Turning to `C=C(C)C(=O)OCC[N+](C)(C)C`, the “activity change, negative = cytotoxicity” value is -1.52% (inactive). As for `CCc1oc2ccccc2c1C(=O)c1cc(Br)c(O)c(Br)c1`, the “activity change, negative = cytotoxicity” value was -16.1% (inactive). Turning to `O=C(c1ccc(O)cc1O)c1ccc(O)cc1O`, the Potency result is “inactive”. For `CN(C/C=C/C#CC(C)(C)C)Cc1cccc2ccccc12`, the “activity change, negative = cytotoxicity” value was 0.374% (inactive).

`Oc1ccc(C2(c3ccc(O)cc3)CC3CC2C2CCCC32)cc1` (stereo not given): the Potency is 47 µM (active).

`CCOC(=O)O[C@]1(C(=O)OCCl)CC[C@H]2[C@@H]3CCC4=CC(=O)C=C[C@]4(C)[C@H]3[C@@H](O)C[C@@]21C`: the “activity change, negative = cytotoxicity” value was 0.857% (inactive).

With `CCCCCCCCCCCCCCCCCC[N+](C)(C)Cc1ccccc1`, the Potency is 19.7 µM (active). As for `Cc1cc2c(cc1C(F)(F)F)N(C(=O)Nc1ccc(Oc3cccnc3C)nc1)CC2`, the “activity change, negative = cytotoxicity” value is -13.7% (inactive). In the case of `[Cl][Bi]([Cl])([c]1ccccc1)([c]1ccccc1)[c]1ccccc1`, the Potency was 12.2 µM (active). Regarding `Nc1ccc2c3c(cccc13)-c1ccccc1-2`, the “activity change, negative = cytotoxicity” value was -22.3% [at 78.9 µM] (inactive). On to `Clc1ccccc1C(c1ccccc1)(c1ccccc1)n1ccnc1`, for which the Potency is 54.9 µM (active). Same read-out and setting: next, `Cc1ccc(O)c(C(C)(C)C)c1`: 15.5 µM (active). With `Cc1cccc(S(=O)(=O)O)c1C`, the “activity change, negative = cytotoxicity” value is 1.81% (inactive).

Regarding `COc1ccc(CN2CCN(C(c3ccc(F)cc3)c3ccc(F)cc3)CC2)c(OC)c1OC`, the Potency is 23.9 µM (active). In the case of `CCCCCCCCCCCC[N+](C)(C)CCCCCCCCCCCC`, the Potency was 19.5 µM (active). In the case of `NNC(=O)c1cccc(C(=O)NN)c1`, the “activity change, negative = cytotoxicity” value was 4.88% (inactive). Same read-out and setting: to `CN1CCC(Nc2ncc3ncnc(Nc4ccc(F)c(Cl)c4)c3n2)CC1` belongs -2.82% (inactive); to `CCN(C(=O)N(CC)c1ccccc1)c1ccccc1`, -29.9% (inactive). As to `OCCN1CCN(CC/C=C2/c3ccccc3Sc3ccc(C(F)(F)F)cc32)CC1`, the Potency was 19 µM (active). Turning to `O=C(NO)C1(NS(=O)(=O)c2ccc(Oc3ccc(F)cc3)cc2)CCOCC1`, the “activity change, negative = cytotoxicity” value is 12% (inactive). Still for that read-out and setting: next, `C[n+]1ccn(Cc2ccccc2)c1`: -0.571% (inactive). On to `O=C1c2ccccc2Cc2ccccc21`, for which the “activity change, negative = cytotoxicity” value was -0.798% [at 78.9 µM] (inactive). Turning to `O=c1c(-c2ccccc2)c1-c1ccccc1`, the Potency is 21.3 µM (active). In the case of `CCc1cc(Cc2cc(CC)c(N)c(CC)c2)cc(CC)c1N`, the “activity change, negative = cytotoxicity” value was -26.8% (inactive).

In the case of `CC/C(=C(\c1ccc(O)cc1)c1ccc(OCCN(C)C)cc1)c1ccccc1`, the Potency is 15.5 µM (active).

As to `CC(C)OC(=O)c1cc2c(OCC(O)CNC(C)(C)C)cccc2[nH]1` (stereo not given), the “activity change, negative = cytotoxicity” value is 0.6% (inactive). Turning to `CCCCC(CC)CN=C(N)NC(N)=NCCCCCCN=C(N)NC(N)=NCC(CC)CCCC` (stereo not given), the Potency was 13.4 µM (active). In the case of `CC(C)(C)CC(C)(C)c1ccc(O)c(Cc2ccc(Cl)cc2Cl)c1`, the “activity change, negative = cytotoxicity” value is -6.02% (inactive). Same read-out and setting: next, `CC(C)CCCCCCCCCCCCCCC(=O)O`: 6.02% (inactive). With `OC1(c2ccc(Cl)c(C(F)(F)F)c2)CCN(CCCC(c2ccc(F)cc2)c2ccc(F)cc2)CC1`, the Potency was 19 µM (active). Same read-out and setting: next, `O=c1[nH]sc2ccccc12`: 24.5 µM (active); `CCCCCCCCCCCC(=O)NCCCN(C)C`: 43.6 µM (active). On to `CC(C)(C)C(=O)OCOC(=O)C1N2C(=O)CC2S(=O)(=O)C1(C)C` (stereo not given), for which the “activity change, negative = cytotoxicity” value was 13.3% (inactive).
